PHOSPHO1 block – inhibitors of human PHOSPHO1 phosphatase | 290,000 tested, 1.1% active | Q8TCT1 | inhibition, % at 13.3 µM | recombinant PHOSPHO1, absorbance phosphatase assay; in the data active = inhibition above about 60%
Target sequence (Q8TCT1 whole entry, looked up): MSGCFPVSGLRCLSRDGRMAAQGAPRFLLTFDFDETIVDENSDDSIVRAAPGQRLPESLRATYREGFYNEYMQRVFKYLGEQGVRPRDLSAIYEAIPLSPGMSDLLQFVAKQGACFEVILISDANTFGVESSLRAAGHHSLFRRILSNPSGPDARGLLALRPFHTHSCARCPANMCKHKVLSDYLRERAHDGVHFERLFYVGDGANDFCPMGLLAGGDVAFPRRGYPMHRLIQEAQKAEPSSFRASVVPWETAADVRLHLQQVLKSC
ALR inh – inhibitors of human sulfhydryl oxidase ALR. purified ALR, DTT oxidation, H2O2 HRP-luminol luminescence. inhibition, % (no concentration beside the values). 290,000 tested, 3.8% active;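 active = mean replicate inhibition above about 79%, with every replicate also reaching it, limit read from the data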
Target sequence (P55789 whole entry, looked up): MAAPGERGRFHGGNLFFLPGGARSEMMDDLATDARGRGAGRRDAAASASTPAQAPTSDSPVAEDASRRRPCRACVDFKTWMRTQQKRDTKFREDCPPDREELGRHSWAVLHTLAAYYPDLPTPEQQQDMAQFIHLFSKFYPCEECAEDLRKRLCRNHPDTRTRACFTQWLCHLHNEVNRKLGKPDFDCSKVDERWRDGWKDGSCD
M18AAP inhibitor – blocks P. falciparum M18 aspartyl aminopeptidase | 290,000 tested, 1.2% active | AID 1822 | inhibition, % at 7.35 µM | recombinant PfM18AAP, H-Glu-NHMec fluorogenic cleavage;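 active = inhibition above the campaign mean inhibition over all tested compounds plus 3 SD, cut at about 28% in these data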;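 note: 0% = plate median of test compound wells and 100% = 2 mM ZnCl2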
PfGluPho inh – PfG6PD (Plasmodium falciparum) enzyme inhibition; PfGluPho enzyme, NADPH resazurin-diaphorase fluorescence; inhibition, % at 20 µM; 350,000 tested, 0.78% active;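 active = inhibition reaching at least a set limit at 20 µM in the primary screen, cut at about 59% in these data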;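 note: 0% = DMSO wells with substrate and 100% = DMSO wells lacking glucose-6-phosphate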
H9c2 protect – modulators protecting cardiomyocytes from myocardial damage | H9c2 cardiomyocytes, H2O2 injury protection, ATPLite, 2 h | protection from H2O2 cell death, % at 20 µM | 360,000 tested, 0.63% active | AID 588492;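 active = compounds giving at least 50% protection of heart cells from peroxide-induced death in the single-dose screen, raw or plate-pattern-corrected value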;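 note: 0% = DMSO wells with peroxide and 100% = DMSO wells without peroxide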
An asterisk follows results filed as active; . = not tested or not shown. Only some compounds are listed: those with a hit (about 5.6% of all), similar ones and a draw of the others.

SMILES | PHOSPHO1 block | ALR inh | M18AAP inhibitor | PfGluPho inh | H9c2 protect
COc1cccc(CNc2ccc3[nH]c(=O)[nH]c3c2)c1OCc1ccccc1F | 39 | 99* | -58 | 52 | -1
CN(Cc1ccccc1)C(=O)c1ccccc1N(C)S(=O)(=O)c1ccccc1 | . | . | . | -10 | -1
COc1cc(C(=O)Nc2cc(C(F)(F)F)ccc2N2CCOCC2)ccc1OCC(=O)N1CCOCC1 | . | -15 | . | -2 | 8
COc1ccc(-c2cnnc(N/N=C/c3ccc(O)c(O)c3)n2)cc1 | -5 | . | 48* | 2 | 16
CC(C)NC(=S)NC(=O)c1ccc(Cl)cc1Cl | -12 | 3 | -3 | 8 | -2
COc1ccc(CCNC(=O)CS(=O)Cc2nc(-c3ccc(C)cc3)oc2C)cc1OC (stereo not given) | 28 | 99* | -5 | 1 | -3
O=C1CSC(=S)N1/N=C/C=C/c1ccccc1 | -8 | 5 | 54* | -8 | 2
CCN(CC(=O)Nc1ccc(OC)cc1)CC(=O)N1CC(=O)Nc2ccccc21 | . | -3 | . | 11 | 2
O=C(Nc1ccc(F)cc1)C1CCCN(S(=O)(=O)c2ccc3[nH]c(=O)ccc3c2)C1 (stereo not given) | 2 | -4 | 7 | 10 | -14
COCC1CCCN(Cc2nc(Cc3ccccc3)no2)C1 (stereo not given) | 50 | -7 | -15 | 0 | 5
Cc1ccc(N(Cc2ccccc2)C(=O)CN2C(=O)NC3(CCCC3)C2=O)cc1 | 58 | 9 | 2 | 8 | 9
CC(=O)NC(Cc1c[nH]c2ccccc12)C(=O)OCC(=O)Nc1ccc2c(c1)OCO2 (stereo not given) | 18 | 89* | 6 | -5 | 1
CCOC(=O)CC(=O)CSc1nnc2sc3ccccc3n12 | 64* | 3 | 8 | -6 | -6
COc1ccccc1CN1C(=O)c2ccccc2C1C(=O)NC1CCC(C)CC1 (stereo not given) | 24 | 82* | -14 | -22 | 9
O=C(NNc1ccc(O)cc1)c1ccc(Br)cc1 | 38 | 99* | 9 | 50 | -7
O=C(Cn1[nH]c(=O)c2ccccc2c1=O)NCC1COc2ccccc2O1 (stereo not given) | . | 2 | . | 3 | 57*
COCCCNc1nc2cc(OC)c(OC)cc2c2nc(-c3ccccc3)nn12 | 37 | -1 | -9 | 1 | 56*
COc1ccc(Cl)cc1NC(=O)CN(C)CC(=O)Nc1cc(OC)c(OC)c(OC)c1 | 29 | . | 0 | 4 | 2
CCc1ccc(-c2nc(CS(=O)CC(=O)NCc3ccccc3)c(C)o2)cc1 (stereo not given) | 33 | 99* | -1 | 10 | -1
CC(C)CCOc1ccccc1C(N)=O | 47 | . | -3 | 1 | 23
S=C(NCc1ccccc1)NC1CCSc2ccccc21 (stereo not given) | 15 | 2 | 2 | 10 | -6
CC(c1ccccc1)n1c(Cn2ncc3ccccc3c2=O)n[nH]c1=S (stereo not given) | -54 | 40 | 7 | 37 | 3
CCCCN1C(=O)/C(=c2\sc3nc(=O)c(-c4ccccc4)nn3c2=O)c2ccccc21 | -79 | 97* | -38 | 49 | 7
O=C(CSc1nnc(-c2ccncc2)n1-c1ccccc1)N1CCN(c2ccc(Cl)cc2)CC1 | 93* | 5 | 6 | -3 | -1
CC(CN1CCN(CCOCCO)CC1)CN1c2ccccc2Sc2ccc(Cl)cc21 (stereo not given) | . | . | . | 29 | -20
SMILES | PHOSPHO1 block | ALR inh | M18AAP inhibitor | PfGluPho inh | H9c2 protect
Cc1cc(N)n(-c2nc(-c3cccnc3)nc3ccccc23)n1 | 14 | 6 | -1 | 1 | 86*
CC1CCCCC12NC(=O)N(CC(=O)N1CCN(Cc3ccc(C#N)cc3)CC1)C2=O (stereo not given) | . | . | . | -10 | -6
O=C(CCCC(=O)c1ccc(O)cc1)c1ccc(O)cc1 | . | 2 | . | -9 | 4
O=C(CN1C(=O)NC2(CCCC2)C1=O)Nc1cc(Cl)ccc1Oc1ccccc1 | . | -2 | . | 6 | 3
O=C(CCCSc1nc2sc3c(c2c(=O)[nH]1)CCC3)NCCCO | 2 | -6 | -2 | -9 | 58*
N=c1c(C(=O)NC2CCCCC2)cc2c(=O)n3ccccc3nc2n1CCc1ccccc1 | 27 | 0 | 2 | -4 | 9
COc1cc2c(cc1O)CC[C@@H]1[C@@H]2CC[C@]2(C)[C@@H](O)CC[C@@H]12 | 40 | 99* | 3 | 2 | 2
OCCCNC(=S)Nc1ccc2nccnc2c1 | 18 | -8 | 1 | 27 | 13
Cc1cc(SCC(=O)NC(=O)NCc2ccco2)nc2ccccc12 | 26 | 98* | 3 | -15 | 4
Cc1ccc(NC(=O)c2cccc(Oc3ccc([N+](=O)[O-])cc3)c2)c(C(=O)O)c1 | 29 | 97* | 6 | -2 | -5
Cc1nn(Cc2ccccc2)c(N)c1-c1ccccc1 | 3 | 97* | -6 | -3 | -13
Oc1ccc(CN2CCCc3ccccc32)c2cccnc12 | 74* | 5 | 0 | 19 | 56*
CCn1c(N)c(C(=O)N2CCOCC2)sc1=S | 69* | 98* | -4 | 38 | -2
COc1ccc(NC(=S)NC(NC(=O)c2ccccc2Cl)C(Cl)(Cl)Cl)c([N+](=O)[O-])c1 (stereo not given) | 9 | 4 | 5 | 11 | -13
FC(F)(F)c1ccccc1CNCc1ccc2c(c1)OCO2 | 33 | -15 | -11 | -5 | 14
COc1ccc(CNc2ncc(-c3cccc([N+](=O)[O-])c3)n2C)c(OC)c1OC | 25 | 98* | 8 | -13 | 7
Cc1occc1-c1nnc(SC(C)C(=O)Nc2ccccc2F)o1 (stereo not given) | . | . | . | -1 | 10
CN1CCCC(CC2c3ccccc3Sc3ccccc32)C1 (stereo not given) | . | 1 | . | 14 | 6
CCC1Oc2ccccc2N(CC(=O)N2CC(C)CC(C)C2)C1=O (stereo not given) | . | . | . | -10 | 5
O=C1CC(=O)N(Cc2ccco2)C(=S)N1 | 89* | 74 | 22 | -4 | 8
COc1ccccc1-c1ccc2nnc(SC)n2n1 | 26 | -3 | 2 | 10 | 9
N#C/C(=C/c1cccc([N+](=O)[O-])c1)C(=O)Nc1ccccc1O | 37 | 96* | 5 | 2 | 4
Cc1nn(Cc2ccc(Cl)cc2Cl)c(C)c1NC(=O)c1nn(C)cc1Cl | -133 | 12 | 2 | 6 | -6
CC(=O)Nc1ccc(S(=O)(=O)NNC(=O)c2ccc([N+](=O)[O-])cc2)cc1 | 19 | 72 | 21 | -6 | 0
Cc1nnc(SCC(=O)Nc2sc3c(c2C(N)=O)CCCC3)[nH]c1=O | -38 | -3 | 29* | -4 | 0
SMILES | PHOSPHO1 block | ALR inh | M18AAP inhibitor | PfGluPho inh | H9c2 protect
CCOC(=O)CSC1=C(C#N)C(c2ccccc2OCC)C(C#N)C(=O)N1 (stereo not given) | 29 | 19 | 12 | -87 | -5
COc1cccc2c1C(=O)c1c(O)c3c(c(O)c1C2=O)C[C@@](O)(C(=O)CO)C[C@@H]3O[C@H]1C[C@H](N)[C@H](O)[C@H](C)O1 | -11 | -6 | 28* | 24 | -10
Cc1cccc(OCC(=O)NCCCNC(=O)c2ccco2)c1 | 24 | -16 | 13 | 12 | -1
Cc1nc2c(c(=O)n1CCC1=CCCCC1)c1nc3ccccc3nc1n2/N=C/c1ccccc1 | -7 | -6 | 0 | -13 | 109*
COC(=O)c1ccc(-n2c(C)cc(C(=O)CSc3ccc(NC(C)=O)cc3)c2C)cc1 | 2 | 91* | 5 | 18 | -5
CCCCC(=O)Nc1nc(C)c(-c2csc(Nc3cc(OC)ccc3OC)n2)s1 | 70* | -9 | 4 | 24 | 5

Screens: PubChem BioAssay, several laboratories
